The text below walks through data of PubChem BioAssay AID1224904 (Broad Institute, 2016).

The campaign covered roughly 37,000 compounds. About 290 (0.78%) were called active. About 10% were inconclusive and are not listed.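 How the source made its calls: active means mean inhibition of at least 10% in the main channel, exceeding the control channel by a set limit; inconclusive means inhibition of 10% or more but channel gap under a set limit; inactive means mean inhibition below 10%.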 Only a selection was taken, and actives are over-represented in it overall.

A short description of this assay: inhibitors of DUX4-driven ZSCAN4 reporter expression, primary screen, 293T cells, Gaussia and Italica luciferase (AID 1224904).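 On activity change, negative = inhibition: 0% = median of neutral control wells and -100% = median of positive control wells.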 Conditions: 293T-iDUX4 ZSCAN4-Gaussia luciferase reporter, 24 h, stronger effect = lower value, concentration not given here; for Gaussia minus Italica difference: measured here: selective DUX4 reporter inhibition. For orientation: A reporter such as luciferase makes a cellular process visible.

[1] abbreviates: measured here: Italica tet-on control reporter.

`CC=Cc1ccc2n(c1=O)C[C@@H]1[C@@H](CO)[C@H](C(=O)N(C)C)N(CC3CCOCC3)[C@H]21` (mixture of isomers): the activity change, negative = inhibition is 3.1% (inactive) and the Gaussia minus Italica difference was -3.17%. The activity change, negative = inhibition under setting [1] turned out to be 6.26%.
For `O=C([C@H]1[C@H](CO)[C@H]2Cn3c(cccc3=O)[C@@H]1N2Cc1cocn1)N1CCCCC1`, the activity change, negative = inhibition is 0.941% (inactive) and the Gaussia minus Italica difference is -0.343%. Besides, the activity change, negative = inhibition under setting [1] was 1.28%.
As to `CCCNC(=O)N1[C@H](CO)[C@@H]2c3ccccc3N(C(=O)C3CCOCC3)C[C@@H]21`, the activity change, negative = inhibition was -1.95% (inactive) and the Gaussia minus Italica difference was -1.27%. Also, under setting [1], the activity change, negative = inhibition is -0.682%.
As for `C[C@@H]1CN([C@H](C)CO)S(=O)(=O)c2ccc(C#CC3CCCC3)cc2O[C@@H]1CN(C)Cc1ccccc1C(=O)O`, the activity change, negative = inhibition was -1.04% (inactive) and the Gaussia minus Italica difference was 1.03%. Further, the activity change, negative = inhibition under setting [1] was determined as -2.07%.
Take `CCCNC(=O)C[C@@H]1CC[C@H]2[C@H](COc3ccc(NS(=O)(=O)c4ccccc4C)cc3C(=O)N2C)O1`: the activity change, negative = inhibition was 1.9% (inactive) and the Gaussia minus Italica difference was -5.61%. Also, the activity change, negative = inhibition under setting [1] amounted to 7.5%.
With `O=C(CN1CCOCC1)N1CCCCN2[C@H](CO)[C@H](c3ccc(Br)cc3)[C@H]2C1`, the activity change, negative = inhibition was 9.07% (inactive) and the Gaussia minus Italica difference was 13.5%. Further, the activity change, negative = inhibition under setting [1] is -4.46%.
On the same counts, the results for `CCC(=O)N1CC2(C1)[C@@H](c1ccc(C3=CCCC3)cc1)[C@@H](CO)N2C(=O)COC` are 2.59% (inactive), -0.983% and 3.57%.
Regarding `CN1C(=O)c2cc(NC(=O)c3cscn3)ccc2OC[C@H]2O[C@@H](CC(=O)NCC3CC3)CC[C@H]21`, the activity change, negative = inhibition is -3.18% (inactive) and the Gaussia minus Italica difference turned out to be -1.61%. In addition, the activity change, negative = inhibition under setting [1] was determined as -1.57%.
The like results for `CN(C)C(=O)C[C@@H]1C[C@H]2c3cc(NC(=O)Nc4ccccc4F)ccc3O[C@H]2[C@@H](CO)O1` were, in that order, 1.79% (inactive), -2.83% and 4.62%.
In the case of `CC(C)NC(=O)N1C[C@@H]2[C@H](c3ccccc31)[C@H](CO)N2C(=O)C1CCCC1`, the activity change, negative = inhibition was -2.38% (inactive) and the Gaussia minus Italica difference is -0.893%. Besides, under setting [1], the activity change, negative = inhibition was determined as -1.49%.
Turning to `CCCNC(=O)N1C[C@@H](O)COC[C@@H]2O[C@H](CC(=O)N3CCN(C)CC3)CC[C@H]21`, the activity change, negative = inhibition was 1.94% (inactive) and the Gaussia minus Italica difference is 1.17%. Besides, under setting [1], the activity change, negative = inhibition was 0.769%.
The like results for `Cc1noc(C)c1NC(=O)N[C@@H]1C=C[C@H](CC(=O)N2CCCCC2)O[C@H]1CO` were, in that order, 5.84% (inactive), 4.2% and 1.64%.
The like results for `CCCNC(=O)[C@@H]1[C@@H](CO)[C@@H]2Cn3c(cccc3=O)[C@H]1N2C(=O)C1CCC1` were, in that order, -0.71% (inactive), -2.29% and 1.58%.
The like results for `CN1CCN(C(=O)C[C@@H]2CC[C@@H]3[C@H](COC[C@H](O)CN3CC3CCOCC3)O2)CC1` were, in that order, 7.66% (inactive), -3.98% and 11.6%.
Take `C[C@@H]1CN([C@@H](C)CO)C(=O)Cc2cc(NC(=O)Nc3cccc4ccccc34)ccc2O[C@H]1CN(C)S(=O)(=O)c1ccc(Cl)cc1`: the activity change, negative = inhibition is -2.17% (inactive) and the Gaussia minus Italica difference is -5.4%. Further, under setting [1], the activity change, negative = inhibition is 3.22%.
On the same counts, the results for `CN1C(=O)c2cc(NC(=O)c3ccc(F)cc3)ccc2OC[C@H]2O[C@H](CC(=O)N3CCOCC3)CC[C@@H]21` are 1.69% (inactive), 9.5% and -7.81%.
The like results for `COc1ccc(NC(=O)Nc2ccc3c(c2)[C@@H]2C[C@@H](CC(=O)NCc4ccncc4)O[C@@H](CO)[C@@H]2O3)cc1` were, in that order, -2.23% (inactive), -4.25% and 2.02%.
On the same counts, the results for `CC(C)[C@@H]1COCc2cnnn2CCC[C@H](C)C(=O)N1` are -1.36% (inactive), -0.347% and -1.01%.
Regarding `CC(C)[C@@H]1COCc2cn(nn2)CC[C@@H](C)C(=O)N1`, the activity change, negative = inhibition is -4.81% (inactive) and the Gaussia minus Italica difference came out at -4.34%. The activity change, negative = inhibition under setting [1] was -0.475%.
On the same counts, the results for `CC(C)[C@@H]1COCn2nncc2CCCC(=O)N1` are -6.02% (inactive), -13.2% and 7.14%.
On the same counts, the results for `CCCNC(=O)N1C[C@@H](C)[C@@H](OC)CN(C)C(=O)c2ccc(NC(=O)C3CCC3)cc2OC[C@@H]1C` are -2.74% (inactive), -0.535% and -2.2%.
On the same counts, the results for `O=C(c1ccncc1)N1CC2(C1)[C@@H](c1ccccc1)[C@H](CO)N2C(=O)c1ccncc1` are 9.03% (inactive), 8.26% and 0.77%.
As to `CCCNC(=O)N1C[C@@H](O)COC[C@H]2O[C@H](CC(=O)NCCCN3CCOCC3)CC[C@@H]21`, the activity change, negative = inhibition was 5.88% (inactive) and the Gaussia minus Italica difference is -0.509%. Besides, under setting [1], the activity change, negative = inhibition came out at 6.39%.
On the same counts, the results for `COc1cccc(C(=O)N2C[C@@H]3[C@H](c4ccccc42)[C@H](CO)N3Cc2ccccc2F)c1` are -0.575% (inactive), -4.03% and 3.46%.
The like results for `C[C@H](CO)N1C[C@H](C)[C@@H](CN(C)Cc2ccncc2)OCCCC[C@H](C)Oc2ccc(NS(=O)(=O)c3ccc(Cl)cc3)cc2C1=O` were, in that order, 1.79% (inactive), -7.04% and 8.83%.
On to `Cc1ccccc1-c1ccc([C@H]2[C@H](CO)N3C(=O)CN(C(=O)c4cccnc4)C[C@@H]23)cc1`, for which the activity change, negative = inhibition is 6.89% (inactive) and the Gaussia minus Italica difference is -4.8%. In addition, the activity change, negative = inhibition under setting [1] stood at 11.7%.
The like results for `C[C@@H]1CN([C@H](C)CO)C(=O)c2c(c3ccccc3n2C)-c2ccccc2CO[C@@H]1CN(C)Cc1ccccc1C(F)(F)F` were, in that order, -42% (active), -36.9% and -5.06%.
The like results for `CCC(=O)N1CC2(C1)[C@@H](c1ccccc1)[C@H](CO)N2CC1CCOCC1` were, in that order, -0.159% (inactive), -9.09% and 8.93%.
